In ChEMBL document CHEMBL4513216, “Probing the Open Global Health Chemical Diversity Library for Multistage-Active Starting Points for Next-Generation Antimalarials” (ACS Infect Dis, 2020):
About 8,600 (12%) of roughly 69,000 compounds showed an effect of 50% or more. Only a selection was taken, and strong results are over-represented in it overall.

Tested on: Plasmodium berghei
Assay: Screen against P. berghei liver stage (PbLuc), transformed with Luciferase, at 10uM
Format: functional, HepG2
Conditions: tested at 10 uM

Question: How did the INHIBITION turn out when `c1cnc(N2CCCC3(CCN(CC4CC4)C3)C2)nc1` (stereo not drawn) was run?
Answer: 43.9%

Question: With `CCC1=NC(SCC(=O)c2ccccc2)c2cc(CC)sc2N1` (stereo not drawn) as the molecule, how does the INHIBITION read?
Answer: 79.7%

Question: `COCCN1C[C@@H]2CN(Cc3cccc(C)n3)C[C@@H]2C1=O` was tested. Which INHIBITION did it give?
Answer: 14.1%

Question: How did the INHIBITION turn out when `CC(CO)NC(=O)c1ccc2[nH]/c(=N\S(C)(=O)=O)sc2c1` (stereo not drawn) was run?
Answer: 4.93%

Question: With `CCN1CCC(NC(=O)CN2CCCCC2Cn2cncn2)CC1` (stereo not drawn) as the molecule, how does the INHIBITION read?
Answer: -36.1%

Question: Which INHIBITION does the source give for `O=C(CCc1cccc(C2CCNCC2)n1)N1CCCCC1` here?
Answer: -3.94%

Question: With `CC(=O)NCC1CCN(CC2CCOc3ccccc3C2)CC1` (stereo not drawn) as the molecule, how does the INHIBITION read?
Answer: 37.8%

Question: Which INHIBITION does the source give for `COCCN1CCC2(CCN(CC3CC3)CC2)C1=O` here?
Answer: 8.85%

Question: `O=C(N1CCCC1)N1CCC2(CC1)CN(c1cccnc1)C(=O)CO2` was tested. Which INHIBITION did it give?
Answer: 82.9%

Question: `CC(Cn1cccn1)NC(=O)NCc1ccc(OC2CCCC2)nc1` (stereo not drawn) was tested. Which INHIBITION did it give?
Answer: 54.4%

Question: Which INHIBITION does the source give for `COc1ccc(CN2C[C@H](N3CCCC3=O)[C@@H]3OCCC[C@@H]32)cc1` here?
Answer: 48.2%

Question: How did the INHIBITION turn out when `CN1CCC/C1=N\S(=O)(=O)c1ccc(NC(=O)c2cccs2)cc1` was run?
Answer: 23.4%

Question: Which INHIBITION does the source give for `CCN1CCC(CC(=O)N2CCN(c3ccccc3OC)CC2C)CC1` (stereo not drawn) here?
Answer: 21.2%

Question: For `Cn1nc2c(cc1=O)CN(Cc1nc(-c3ccccn3)no1)CC2`, which INHIBITION is on record?
Answer: -19.7%

Question: `COCC1CN(C(=O)Cc2ccccn2)Cc2ncnn2C1` (stereo not drawn) was tested. Which INHIBITION did it give?
Answer: 64.9%

Question: How did the INHIBITION turn out when `Cn1nc(Cn2cccc2)c2c1CN(Cc1ccsc1)C2` was run?
Answer: -5.08%

Question: Which INHIBITION does the source give for `CN1CCO[C@@H]2CN(S(=O)(=O)c3cccs3)CC[C@@H]2C1` here?
Answer: 28.5%

Question: With `CN(C)Cc1cnc2n1CCN(C(=O)Cc1ccc(F)cc1)CC2` as the molecule, how does the INHIBITION read?
Answer: 52.6%

Question: For `O=S(=O)(c1cccc(F)c1)N1C[C@H]2CC[C@@H](C1)N(Cc1ccccc1)C2`, which INHIBITION is on record?
Answer: 63.6%

Question: How did the INHIBITION turn out when `CC(C)NC(=O)CN1CCN(CC2CCOc3ccccc3C2)CC1` (stereo not drawn) was run?
Answer: -19.8%

Question: With `COc1ccc(NC(=O)CSc2nncn2-n2cccc2)c(OC)c1` as the molecule, how does the INHIBITION read?
Answer: 31.6%

Question: With `Cn1nccc1CCC(=O)N1CCC(c2cnccn2)CC1` as the molecule, how does the INHIBITION read?
Answer: 54.4%

Question: For `CCN1CCN(C2CCN(Cc3noc(C4CC4)n3)CC2)C1=O`, which INHIBITION is on record?
Answer: 35.9%

Question: How did the INHIBITION turn out when `O=C(CO)N1CCCn2nnc(Cn3cccn3)c2C1` was run?
Answer: 12.1%

Question: Which INHIBITION does the source give for `O=S(=O)(Nc1cnc(N2CCCC2)nc1)c1ccc(OC(F)(F)F)cc1` here?
Answer: 40.1%

Question: With `O=C(CCn1c(=O)oc2ccccc21)NCC(O)c1ccc(F)c(F)c1` (stereo not drawn) as the molecule, how does the INHIBITION read?
Answer: -12.5%

Question: How did the INHIBITION turn out when `COc1ccc(CC(=O)N2C[C@@H]3COC[C@]3(CN(C)C)C2)cc1` was run?
Answer: 35.3%

Question: For `CN1CCN(c2ccc(F)cc2C(N)=O)CC1`, which INHIBITION is on record?
Answer: 58.7%

Question: Which INHIBITION does the source give for `COCC(=O)N1CCC(c2cncc(-c3cccc(F)c3)n2)CC1` here?
Answer: 8.72%

Question: With `Cc1nc(C)n(C2CCCN(C(=O)c3c(C)nn4cccnc34)C2)n1` (stereo not drawn) as the molecule, how does the INHIBITION read?
Answer: 26.4%

Question: How did the INHIBITION turn out when `CCC(Nc1ccc(CCN2CCOCC2)cc1)C(N)=O` (stereo not drawn) was run?
Answer: -28.8%

Question: Which INHIBITION does the source give for `CC(C)N(C)Cc1nnc2n1CCN(CC1CC1)CC2` here?
Answer: 20.1%

Question: With `CN(CC1CC1)c1ccc2ccc(C(=O)NC3CCCCC3)cn12` as the molecule, how does the INHIBITION read?
Answer: 0.112%

Question: With `CCOc1cccc(C(=O)NCCC(=O)Nc2ccncc2)c1` as the molecule, how does the INHIBITION read?
Answer: 46.6%

Question: `O=C(c1cc(F)ccc1Br)N1CCN(C(=O)C2CC2)CC1` was tested. Which INHIBITION did it give?
Answer: 12.9%

Question: With `COc1ccccc1C1SCC(=O)Nc2n[nH]cc21` (stereo not drawn) as the molecule, how does the INHIBITION read?
Answer: 42.6%

Question: How did the INHIBITION turn out when `CC1(C)CNC(=O)CN(C(=O)CCc2ccccc2)C1` was run?
Answer: 40.4%

Question: Which INHIBITION does the source give for `CC(C(=O)NCc1ccnc(N(C)C)c1)n1cccn1` (stereo not drawn) here?
Answer: 49.4%

Question: How did the INHIBITION turn out when `NC(=O)NC(=O)CCSCc1coc(-c2ccc(F)cc2)n1` was run?
Answer: 67.8%

Question: How did the INHIBITION turn out when `Cc1nn(C)c(C)c1OCC(=O)NCC(O)Cc1ccccc1` (stereo not drawn) was run?
Answer: 67.4%

Question: For `CCn1cc(CN2CCCN(C(=O)c3ccoc3C)CC2)cn1`, which INHIBITION is on record?
Answer: -19.9%

Question: `CN(C)S(=O)(=O)N1CCC(C(O)c2ccc(Cl)cc2)CC1` (stereo not drawn) was tested. Which INHIBITION did it give?
Answer: -9.8%

Question: How did the INHIBITION turn out when `CCCN(C)C(=O)c1cc(S(=O)(=O)NCC)ccc1C` was run?
Answer: 16.6%

Question: `Cc1csc(C2(NCc3nnc(-c4ccco4)o3)CCCC2)n1` was tested. Which INHIBITION did it give?
Answer: 32.9%

Question: `CCc1ccc(NC(=O)C2OC(c3cccs3)=NN2C(C)=O)cc1` (stereo not drawn) was tested. Which INHIBITION did it give?
Answer: 52.1%

Question: `CCc1ncc(C(=O)N2CCN(c3cnn(C)c(=O)c3)CC2)cn1` was tested. Which INHIBITION did it give?
Answer: 45.8%

Question: How did the INHIBITION turn out when `Cc1nn(-c2ncnc3[nH]cnc23)c2c1C(CC(C)C)CC(=O)N2` (stereo not drawn) was run?
Answer: -4.35%

Question: For `Cn1cc(C(=O)N2CCCC2c2noc(C3CC3)n2)c2ccccc21` (stereo not drawn), which INHIBITION is on record?
Answer: 19.2%

Question: Which INHIBITION does the source give for `COc1ccccc1C1(O)CCCN(C(=O)c2csc(C(C)=O)c2)C1` (stereo not drawn) here?
Answer: 36%

Question: For `CC(=O)N1CCOCC2(CN(Cc3ccc(C)o3)CCO2)C1` (stereo not drawn), which INHIBITION is on record?
Answer: 26.7%

Question: `CNc1cc(-c2cccc(CN)c2)c2cc[nH]c2n1` was tested. Which INHIBITION did it give?
Answer: 5.91%

Question: With `COc1ccc(OCCN2CCN(Cc3nccn3C)CC2)cc1` as the molecule, how does the INHIBITION read?
Answer: 14.1%

Question: With `OC1(CN2CCOC(Cn3cccn3)C2)CCCCC1` (stereo not drawn) as the molecule, how does the INHIBITION read?
Answer: -37.7%

Question: How did the INHIBITION turn out when `O=C(NCc1ccco1)c1[nH]nc2c1CS(=O)(=O)CC2` was run?
Answer: 48.2%

Question: `CCC(Nc1nnnn1-c1ccccc1)C(=O)Nc1ccccc1C` (stereo not drawn) was tested. Which INHIBITION did it give?
Answer: -19.1%

Question: Which INHIBITION does the source give for `O=C(c1ccncn1)N1CCC[C@]2(C[C@H](Oc3ncccc3F)CO2)C1` here?
Answer: -10.3%

Question: How did the INHIBITION turn out when `CNC(=O)N1CC[C@@H]2CN(CCc3cccc(OC)c3)S(=O)(=O)[C@@H]2CC1` was run?
Answer: 8.31%

Question: For `CS(=O)(=O)CCN1CCSCC1c1ccc(Cl)cc1` (stereo not drawn), which INHIBITION is on record?
Answer: 59.7%
